PHOSPHO1 block – PubChem AID 1565; Phosphoethanolamine/phosphocholine phosphatase (Homo sapiens), Q8TCT1; recombinant PHOSPHO1, absorbance phosphatase assay; inhibition, % at 13.3 µM; actives 1.1% (n = 290,000); in the data active = inhibition above about 60%
APOBEC3G inh – APOBEC3G DNA deaminase inhibitors, primary screen, biochemical, fluorescence, single-stranded DNA substrate, uHTS | inhibition, % at 20 µM | actives 0.28% (n = 330,000) | DNA dC->dU-editing enzyme APOBEC-3G (Homo sapiens), Q9HC16 | recombinant A3G, ssDNA deamination FAM/TAMRA fluorescence;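 active = inhibition of at least 40% at 20 µM, with no more than 30% in the related APOBEC3A deaminase screen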;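 also: plate controls were DMSO wells with A3G for no effect and wells lacking A3G enzyme for full effect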
Target sequence (Q9HC16 whole entry, looked up): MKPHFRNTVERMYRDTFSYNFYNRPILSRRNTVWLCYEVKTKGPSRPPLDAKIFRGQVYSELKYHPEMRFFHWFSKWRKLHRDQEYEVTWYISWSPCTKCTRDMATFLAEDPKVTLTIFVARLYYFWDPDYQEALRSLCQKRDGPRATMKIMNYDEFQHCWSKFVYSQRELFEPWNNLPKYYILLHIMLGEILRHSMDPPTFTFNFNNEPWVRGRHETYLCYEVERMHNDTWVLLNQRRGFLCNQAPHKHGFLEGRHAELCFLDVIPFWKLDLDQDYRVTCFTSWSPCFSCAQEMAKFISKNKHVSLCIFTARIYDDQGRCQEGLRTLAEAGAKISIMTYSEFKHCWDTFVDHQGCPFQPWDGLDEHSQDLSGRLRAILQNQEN
Wnt bcat act – Wnt/beta-catenin pathway activators, primary screen, cell-based, plate reader, single point; Wnt/beta-catenin reporter cell assay, activator; activation, % at 9.35 µM; actives 1.2% (n = 300,000); AID 743398, 2014; in the data active = activation above about 30%, passing the limit was not always enough; inconclusive = no clear call, values can overlap the other calls;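 also: 0% = neutral control wells and 100% = positive control wells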
MITF TRPM1 HTS – activators of MITF-driven TRPM1 promoter reporter, primary screen, cell-based, SK-MEL-5, luciferase, single point | actives 0.75% (n = 300,000) | activation, % at 12.5 µM | SK-MEL-5 TRPM1-promoter luciferase, 24 h; % of positive control, neutral wells = 0;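 active = mean activation of at least 80% with every replicate also reaching 80%; inconclusive = mean reaches 80% but some replicate falls short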;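 also: 0% = neutral control wells and 100% = parthenolide positive control wells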
APOBEC3A inh – APOBEC3A ssDNA deaminase inhibitors, primary screen, selectivity assay for APOBEC3G inhibitor project, biochemical, FAM/TAMRA oligo cleavage fluorescence; AID 493011, 2011; DNA dC->dU-editing enzyme APOBEC-3A (Homo sapiens), P31941; inhibition, % at 20 µM; actives 0.41% (n = 330,000); recombinant A3A, FAM/TAMRA ssDNA deamination fluorescence;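 active = at least 40% inhibition at 20 µM here, with at most 30% in a related deaminase screen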;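 also: plate controls were A3A with DMSO for no effect and wells lacking A3A enzyme for full effect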
Target sequence (P31941 whole entry, looked up): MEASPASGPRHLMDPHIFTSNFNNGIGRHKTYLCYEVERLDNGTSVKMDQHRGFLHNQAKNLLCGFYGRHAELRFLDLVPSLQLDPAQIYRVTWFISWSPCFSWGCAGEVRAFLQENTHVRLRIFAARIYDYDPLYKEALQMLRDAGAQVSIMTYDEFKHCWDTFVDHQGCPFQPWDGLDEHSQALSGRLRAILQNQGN
esBAF inh – Bmi1 luciferase reporter increase in mESCs, primary screen, esBAF inhibitor project, mouse ES cells, Bmi1 luciferase knock-in, single point | AID 602393, 2012 | reporter increase, % at 12.5 µM | 24 h; 100% = twice the neutral-well signal | actives 2% (n = 350,000); in the data active = activation above about 40%; inconclusive = no clear call, values can overlap the other calls;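 also: 0% = median of the plate's neutral control wells and 100% = double that signal; a rise in the Bmi1 reporter signal indicates esBAF inhibition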
* marks the source's active call; other numbers are inactive results; ? = inconclusive; . = no result shown; ! = not confirmed by another sample. This is a sample that favours compounds with a hit; in the whole collection about 3.6% have one here.

SMILES	PHOSPHO1 block	APOBEC3G inh	Wnt bcat act	MITF TRPM1 HTS	APOBEC3A inh	esBAF inh
COc1cccc2cc(CC(=O)c3ccc(C)cc3C)c(=O)oc12	5	-6	14	90*	-1	87*
N#Cc1ccc2nc(-c3ccc(CN4CCC5(CC4)CNc4ccccc45)cc3)c(-c3ccccc3)nc2c1	.	.	-9	.	.	.
COc1ccc(NC(=O)Nc2ccc3c(c2)C(=O)N([C@@H](C)CO)C[C@@H](C)[C@@H](CN(C)Cc2ccc(Cl)c(Cl)c2)O3)cc1	.	.	.	.	.	2
CCCOc1ccc(N/C=C/C(=O)c2ccc(OC)c(OC)c2)cc1	24	-3	1	14	-7	3
CC(=O)c1ccc(NC(=O)c2cccc(NC(=O)c3ccccc3)c2)cc1	8	-7	13	.	-2	?
Cc1c(Cl)cccc1N1C(=O)CC(N(O)c2ccccc2)C1=O (stereo not drawn)	1	-5	.	.	-6	60*
CCOc1cccc(C(=O)Nc2nnc(-c3ccco3)s2)c1	76*	-5	1	4	-1	-42
CCCCCc1cc(=O)c2ccccc2o1	.	-3	1	36	10	50*
CC(C)c1nnc(NC(=O)c2cccc(NC(=O)C(F)(F)F)c2)s1	-6	5	35*	50	0	.
COc1ccccc1-c1nnc2n1N=C(C)CS2	74*	1	.	4	4	-7
O=C(Cc1ccccc1)N[C@H]1C=C[C@@H](CC(=O)N2CCCCC2)O[C@H]1CO	.	.	.	.	.	-5
Cc1ccc(-c2noc(-c3ccccc3C(=O)N3CCN(C)CC3)n2)cc1	-28	-5	-4	.	-4	64*
CCOc1ccccc1-n1nnnc1SCC(=O)O	38	0	36*	5	5	-7
O=C(Nc1ccccc1)N1CCC(c2ccccc2)C1 (stereo not drawn)	16	-1	.	106*	-1	21
C[C@H](O)C#Cc1ccc2c(c1)O[C@@H](CN(C)C(=O)C1CCC1)[C@@H](C)CN([C@@H](C)CO)S2(=O)=O	.	.	.	.	.	2
Cc1ccc(-c2ccc3c(c2)O[C@@H](CN(C)S(C)(=O)=O)[C@H](C)CN([C@@H](C)CO)S3(=O)=O)cc1	.	.	.	.	.	-6
FC(F)(F)c1ccc(-c2csc(-c3ccno3)n2)cc1	19	-9	23	.	-4	50*
COc1ccc(/C=N\NC(=O)CNC(=O)C(c2ccccc2)c2ccccc2)cc1[N+](=O)[O-]	10	-10	-1	-8	-3	1
COc1ccc(-c2c(C)c3ccc(OCC(C)=O)cc3oc2=O)cc1	36	-10	27	.	-2	68*
CCC(=O)N(C)C[C@H]1Oc2cc(C#Cc3ccncc3)ccc2S(=O)(=O)N([C@H](C)CO)C[C@@H]1C	.	.	.	.	.	2
c1ccc(-c2nn3c(Cn4nnc5ccccc54)nnc3s2)nc1	41	19	.	-3	2	4
O=C1Cc2c([nH]c3ccc(Br)cc23)-c2ccccc2N1	.	.	96*	.	.	.
CCc1onc(C)c1C(=O)Nc1ccc2c(c1)OCO2	-27	-5	0	-6	1	7
COc1ccc(NC(=O)Cc2ccccc2)cc1	-13	-8	36*	23	-6	57*
NC(=O)C(=O)N/N=C1\CCc2ccccc21	21	-5	33*	29	-10	48*
SMILES	PHOSPHO1 block	APOBEC3G inh	Wnt bcat act	MITF TRPM1 HTS	APOBEC3A inh	esBAF inh
CCCCCc1ccc(-c2cn(CC3CCCCC3)nn2)cc1	-69	-6	-2	18	-2	-2
CO[C@@H]1CN(C)C(=O)c2ccc(NC(C)=O)cc2OC[C@@H](C)N(Cc2ccccn2)C[C@@H]1C	.	.	.	.	.	4
CCOC(=O)c1sc(NC(=O)/C=C/c2cnn(CC)c2C)c(C(=O)OCC)c1C	70*	12	.	7	3	-10
O=C1OC(c2ccccc2)=C/C1=C/N1CCCCC1	1	3	2	105*	-3	84*
NC(=O)c1c(NC(NC(=O)c2ccco2)C(=O)c2ccc(Cl)cc2)sc2c1CCCC2 (stereo not drawn)	100*	4	0	0	-4	-1
CCCc1c(C(=O)N/N=C(\C)CCc2ccccc2)nnn1-c1nonc1N	67*	14	-1	-4	0	-8
C[C@H](CO)N1C[C@H](C)[C@@H](CN(C)C(=O)CN(C)C)Oc2cc(-c3cncnc3)ccc2S1(=O)=O	.	.	.	.	.	3
O=C(C[C@@H]1CC[C@H]2[C@@H](COC[C@H](O)CN2Cc2ccccc2F)O1)NCc1ccccc1F	.	.	.	.	.	-9
Cc1cc2nn(-c3ccccc3)nc2cc1NC(=O)c1cccs1	16	6	31*	48	4	.
COc1cccc(CC2CC(=O)N(c3ccc4c(C)cc(=O)oc4c3)C2=O)c1 (stereo not drawn)	61*	-13	-3	5	1	4
Cc1ccc2nc(SCC(=O)N(C)C3CCS(=O)(=O)C3)[nH]c2c1 (stereo not drawn)	.	-8	3	-12	-3	2
CCCc1ccc(OCc2ccc(C(=O)O)o2)c(OC)c1	18	-4	.	-8	5	11
N#C[C@H]1[C@@H](c2ccc(C3=CCCC3)cc2)[C@H](CO)N1C(=O)C1CC1	.	.	.	.	.	1
CCCCN1CCc2c([nH]c3c(C)cccc23)C1=O	13	-2	27	92*	-3	.
Cc1ccc(NC(=O)Nc2cccc(C)n2)cc1	20	-8	40*	76	-1	4
O=C1CC(c2ccc3c(c2)OCO3)Sc2nc3ccccc3n21 (stereo not drawn)	97*	-10	.	12	-6	-55
CSc1nnc(-c2ccc(Cl)cc2Cl)o1	-29	-4	.	51	-2	51*
CC(C)Cc1cc(C(=O)Nc2cccnc2)no1	-13	-6	20	.	0	57*
CC(=O)c1cccc2c(O)c(C3=Nc4ccccc4C3=O)[nH]c12	-9	1	40*	-38	4	13
CC(C)(C)SCCNC(=O)COc1ccccc1	10	-1	.	24	-2	16
O=C(N/N=C\c1ccoc1)c1ccco1	32	-6	0	-2	-5	.
C[C@@H]1CN([C@H](C)CO)C(=O)c2cc(C3=CCCC3)cnc2O[C@H]1CN(C)S(C)(=O)=O	.	.	.	.	.	1
